# From PubChem BioAssay AID602144 (Vanderbilt Specialized Chemistry Center, 2011)
# Activity calls are given as the source filed them. Cut-off read from the data, not from the text of the source: active = remaining activity below about 50%; inactive = the rest.
# Molecular target: Phospholipase D1 (Homo sapiens) (UniProt Q13393)
# Test: PLD1 inhibitors in cells, Calu-1 cells, single concentration (AID 602144);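 note: tested at 200 nM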
# Conditions: cellular PLD1 activity, hits give low values
# Sequence of Phospholipase D1 (Homo sapiens) (Q13393 whole entry, looked up): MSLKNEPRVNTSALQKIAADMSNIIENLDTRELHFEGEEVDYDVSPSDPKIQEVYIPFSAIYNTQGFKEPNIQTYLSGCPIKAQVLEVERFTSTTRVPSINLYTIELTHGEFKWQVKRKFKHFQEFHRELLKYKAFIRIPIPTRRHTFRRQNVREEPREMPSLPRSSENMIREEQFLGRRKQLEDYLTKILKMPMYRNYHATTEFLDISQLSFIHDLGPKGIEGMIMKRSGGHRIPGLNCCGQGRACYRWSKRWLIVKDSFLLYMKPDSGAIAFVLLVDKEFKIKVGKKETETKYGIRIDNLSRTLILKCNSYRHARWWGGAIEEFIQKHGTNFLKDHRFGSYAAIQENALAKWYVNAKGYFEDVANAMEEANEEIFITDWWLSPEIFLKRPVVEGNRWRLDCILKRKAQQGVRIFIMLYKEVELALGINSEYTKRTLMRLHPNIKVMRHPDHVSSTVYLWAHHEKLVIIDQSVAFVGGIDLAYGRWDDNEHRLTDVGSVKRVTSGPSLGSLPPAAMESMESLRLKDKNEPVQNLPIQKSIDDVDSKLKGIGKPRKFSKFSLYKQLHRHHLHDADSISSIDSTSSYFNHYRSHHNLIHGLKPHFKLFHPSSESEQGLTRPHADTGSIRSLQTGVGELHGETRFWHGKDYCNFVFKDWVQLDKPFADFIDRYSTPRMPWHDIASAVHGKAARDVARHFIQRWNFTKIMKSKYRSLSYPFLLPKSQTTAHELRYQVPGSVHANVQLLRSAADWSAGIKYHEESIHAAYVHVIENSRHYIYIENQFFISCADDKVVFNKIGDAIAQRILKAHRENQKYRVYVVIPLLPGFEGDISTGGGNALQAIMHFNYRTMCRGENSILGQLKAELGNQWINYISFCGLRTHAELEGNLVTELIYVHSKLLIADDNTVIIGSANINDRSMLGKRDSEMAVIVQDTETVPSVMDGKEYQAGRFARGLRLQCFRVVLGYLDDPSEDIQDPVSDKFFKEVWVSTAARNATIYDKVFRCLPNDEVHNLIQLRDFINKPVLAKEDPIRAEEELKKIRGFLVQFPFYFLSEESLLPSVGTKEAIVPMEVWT
# Sequence of Phospholipase D1 (Homo sapiens) (Q13393 whole entry, looked up): as above
row,Compound,remaining activity
1,C[C@H](CN1CCC(n2nnc3ccccc32)CC1)NC(=O)c1ccc2ccccc2c1,27.1% (active)
2,O=C(NCCN1CCN(c2ccncc2)CC1)c1ccccc1-c1ccccc1,147% (inactive)
3,C[C@@H](CN1CCC(n2c(=O)[nH]c3ccccc32)CC1)NC(=O)c1ccc2ncccc2c1,29.2% (active)
4,COc1cccc(N2CCN(CCNC(=O)c3ccc4ccccc4c3)CC2)c1,77.7% (inactive)
5,Cn1c(=O)n(C2CCN(CCNC(=O)c3ccc4ccccc4c3)CC2)c2ccccc21,71.6% (inactive)
6,NC1(CN2CCC(n3c(=O)[nH]c4ccccc43)CC2)CCCC1 (tested in a mixture with another compound),86.8% (inactive)
7,C[C@@H](CN1CCC2(C=Cc3ccccc32)CC1)NC(=O)c1ccc2ccccc2c1,102% (inactive)
8,O=C(NCCN1CCC(n2c(=O)[nH]c3ccccc32)CC1)c1ccccc1-c1ccccc1,92.1% (inactive)
9,Cc1ccccc1NC(=S)NCCN1CCC(n2c(=O)[nH]c3ccccc32)CC1,173% (inactive)
10,COc1ccc2c(c1)c(CC(=O)NCCN1CCC(n3c(=O)[nH]c4ccccc43)CC1)c(C)n2C(=O)c1ccc(Cl)cc1,98.1% (inactive)
11,O=C(NCCN1CCC(n2c(=O)[nH]c3ccc(F)cc32)CC1)c1ccc(C(F)(F)F)cc1,19.1% (active)
12,Cc1ccc(C(=O)NCCN2CCN(c3ccccn3)CC2)cc1,111% (inactive)
13,O=C(NCCN1CC=C(n2nnc3cc(C(F)(F)F)ccc32)CC1)c1cnc2ccccc2c1,44.5% (active)
14,C[C@@H](CN1CCC(n2c(=O)[nH]c3ccccc32)CC1)NC(=O)c1ccc[nH]1,48.2% (active)
15,O=c1[nH]c2ccccc2n1C1CCN(CCNS(=O)(=O)c2cc(Cl)ccc2Cl)CC1,104% (inactive)
16,C[C@@H](CN1CCC(n2c(=O)[nH]c3ccccc32)CC1)NC(=O)COc1ccccc1,28.1% (active)
17,O=c1[nH]c2ccccc2n1C1CCN(CCNC(=S)Nc2cccc3ccccc23)CC1,152% (inactive)
18,O=C(c1ccc2ccccc2c1)N1CCC(n2c(=O)[nH]c3cc(Cl)ccc32)CC1,77.3% (inactive)
19,O=C(NCCN1CCC(n2c(=O)[nH]c3ccccc32)CC1)c1cccc2ccc3ccccc3c12,75.2% (inactive)
20,O=C(NCCN1CCN(c2ccncc2)CC1)c1c2ccccc2cc2ccccc12,183% (inactive)
21,O=C(NCCN1CCC(n2c(=O)[nH]c3ccccc32)CC1)C(c1ccccc1)(c1ccccc1)c1ccccc1,99% (inactive)
22,O=C(NCCN1CCC2(CCc3ccccc32)CC1)c1cnc2ccccc2c1,113% (inactive)
23,Cc1cc(C)c(S(=O)(=O)NCCN2CCC(n3c(=O)[nH]c4ccccc43)CC2)c(C)c1,133% (inactive)
24,O=C(NCCN1CCC(C(=O)Nc2ccccc2)CC1)c1ccc2ccccc2c1,102% (inactive)
25,O=C(NCCN1CCN(c2ccncc2)CC1)c1ccc2ccccc2c1,139% (inactive)
26,O=C(NCCN1CCC(n2c(=O)[nH]c3ccccc32)CC1)c1cccc(Cl)n1,37.8% (active)
